The source of these data is ChEMBL document CHEMBL3988442, “University of Dundee, Small-Polar-MMV Screening Library” (2021).

For some assays here: Potency and affinity values are given separately.

Common to all, as to design: scale not given: direction of the effect not stated beside the values
Experiment [1] addresses Protein translocase subunit SecA (Escherichia coli (strain K12)) (UniProt P10408). The experiment is described as follows: Assay to Identify E. coli SecA ATPase Inhibitors. As to conditions: 30 µM. The class given is functional.
Experiment [2] concerns the target T1, Ubiquitin-activating enzyme e1, putative (Leishmania donovani (strain BPK282A1)) (UniProt E9BSI1).
T1 sequence (whole entry): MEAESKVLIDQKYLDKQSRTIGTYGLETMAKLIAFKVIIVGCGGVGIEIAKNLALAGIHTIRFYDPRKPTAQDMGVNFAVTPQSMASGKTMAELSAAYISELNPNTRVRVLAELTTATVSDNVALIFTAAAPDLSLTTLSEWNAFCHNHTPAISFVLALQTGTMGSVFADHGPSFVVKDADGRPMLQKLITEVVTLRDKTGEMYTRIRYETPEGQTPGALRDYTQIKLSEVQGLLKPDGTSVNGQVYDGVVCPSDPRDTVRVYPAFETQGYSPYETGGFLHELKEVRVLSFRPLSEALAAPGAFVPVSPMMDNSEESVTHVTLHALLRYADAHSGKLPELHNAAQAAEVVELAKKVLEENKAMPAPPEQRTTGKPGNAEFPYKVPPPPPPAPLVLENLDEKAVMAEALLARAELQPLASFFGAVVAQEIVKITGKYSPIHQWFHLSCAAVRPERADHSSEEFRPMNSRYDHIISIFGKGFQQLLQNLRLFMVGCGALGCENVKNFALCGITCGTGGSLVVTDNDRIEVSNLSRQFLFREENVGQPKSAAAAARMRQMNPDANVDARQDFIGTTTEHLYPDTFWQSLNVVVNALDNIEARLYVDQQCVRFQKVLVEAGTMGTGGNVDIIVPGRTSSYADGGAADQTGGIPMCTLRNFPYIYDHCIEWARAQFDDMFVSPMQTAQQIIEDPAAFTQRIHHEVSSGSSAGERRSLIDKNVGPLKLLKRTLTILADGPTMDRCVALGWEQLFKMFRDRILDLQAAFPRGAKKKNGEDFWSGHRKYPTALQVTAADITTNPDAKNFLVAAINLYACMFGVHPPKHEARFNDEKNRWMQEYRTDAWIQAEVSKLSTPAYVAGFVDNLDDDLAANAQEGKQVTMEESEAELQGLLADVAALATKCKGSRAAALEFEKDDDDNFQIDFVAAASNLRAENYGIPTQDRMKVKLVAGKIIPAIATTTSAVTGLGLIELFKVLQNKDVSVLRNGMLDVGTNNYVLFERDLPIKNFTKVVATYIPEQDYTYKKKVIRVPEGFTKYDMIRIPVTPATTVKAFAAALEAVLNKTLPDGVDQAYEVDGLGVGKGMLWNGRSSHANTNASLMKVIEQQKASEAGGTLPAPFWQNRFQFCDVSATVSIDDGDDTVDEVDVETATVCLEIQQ
The experiment is described as follows: Leishmania donovani Ubiquitin Activating Enzyme (LdE1). It is filed as functional. The note with it: 30 µM.

The target in experiment [3] is AMP-activated protein kinase, AMPK (Homo sapiens) (UniProt P54646+O43741+P54619+Q9UGJ0+Q9Y478+Q13131+Q9UGI9). The experiment is described as follows: AMP-dependent Kinase enzyme assay. An in vitro enzyme assay that detects ADP turnover that is directly proportional to AMPK activity. This uses naive AMPK that is activated during the assay with MK-8722. As to conditions: 30 µM. It is filed as functional.

The target in experiment [4] is Sialic acid-binding Ig-like lectin 9 (Homo sapiens) (UniProt Q9Y336). The experiment is described as follows: Hs-Siglec9 ALPHAscreen SOP 20170721. The note with it: 10 µM. (Bead proximity is the source of the signal in Alpha formats.)
Experiment [5] relates to Trypanosoma cruzi. The experiment is described as follows: Trypanosoma cruzi phosphomannomutase and mannose-1-phosphate guanylyltransferase assay. The class given is functional. The note with it: 10 µM.
In experiment [6] the target is T2, Arginase-2, mitochondrial (Homo sapiens) (UniProt P78540).
T2 sequence (whole entry): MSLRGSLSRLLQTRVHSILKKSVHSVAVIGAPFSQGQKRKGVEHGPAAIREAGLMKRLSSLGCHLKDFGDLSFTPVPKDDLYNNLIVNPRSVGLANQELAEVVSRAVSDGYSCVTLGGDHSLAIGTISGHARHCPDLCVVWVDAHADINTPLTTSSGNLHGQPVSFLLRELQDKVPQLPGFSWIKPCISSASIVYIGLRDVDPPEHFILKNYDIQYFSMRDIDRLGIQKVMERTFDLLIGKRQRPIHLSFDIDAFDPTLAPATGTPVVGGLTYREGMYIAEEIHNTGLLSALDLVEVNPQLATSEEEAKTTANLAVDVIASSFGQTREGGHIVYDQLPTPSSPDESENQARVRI
The experiment is described as follows: in vitro enzyme assay to detect the production of urea directly proportional to the activity of Arginase II. Further: in the data most compounds retested in dose-response had high values. The class given is functional. As to conditions: 33.3 µM.

The target in experiment [7] is T3, Proteasome subunit beta (Trypanosoma cruzi) (UniProt O96673).
T3 sequence (whole entry): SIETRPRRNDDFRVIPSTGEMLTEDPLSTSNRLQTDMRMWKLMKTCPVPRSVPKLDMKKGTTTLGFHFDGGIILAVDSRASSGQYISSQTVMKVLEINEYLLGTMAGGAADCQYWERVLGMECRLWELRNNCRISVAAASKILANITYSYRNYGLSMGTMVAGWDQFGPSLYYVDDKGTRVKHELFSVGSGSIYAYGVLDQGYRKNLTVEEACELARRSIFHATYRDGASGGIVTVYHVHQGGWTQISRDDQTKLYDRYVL
The experiment is described as follows: Trypanosoma cruzi proteasome chymotrypsin-like activity (TcProtChymo) assay. Further: in the data most compounds retested in dose-response had high values. The note with it: 9.37 µM. The class given is functional.

The species named for experiment [8] is Homo sapiens. The experiment is described as follows: To identify inhibition of the IFN signalling (Jak-Stat) pathway via expression of an eGFP reporter gene under the control of an IFN-stimulated response element (ISRE) containing MxA promoter. It is filed as functional. The note with it: 30 µM. (In a reporter assay the amount or activity of a reporter protein is the signal.)

Experiment [9] has as its target T4, Tyrosyl-tRNA synthetase, putative (Trypanosoma cruzi (strain CL Brener)) (UniProt Q4DSP6).
T4 sequence (whole entry): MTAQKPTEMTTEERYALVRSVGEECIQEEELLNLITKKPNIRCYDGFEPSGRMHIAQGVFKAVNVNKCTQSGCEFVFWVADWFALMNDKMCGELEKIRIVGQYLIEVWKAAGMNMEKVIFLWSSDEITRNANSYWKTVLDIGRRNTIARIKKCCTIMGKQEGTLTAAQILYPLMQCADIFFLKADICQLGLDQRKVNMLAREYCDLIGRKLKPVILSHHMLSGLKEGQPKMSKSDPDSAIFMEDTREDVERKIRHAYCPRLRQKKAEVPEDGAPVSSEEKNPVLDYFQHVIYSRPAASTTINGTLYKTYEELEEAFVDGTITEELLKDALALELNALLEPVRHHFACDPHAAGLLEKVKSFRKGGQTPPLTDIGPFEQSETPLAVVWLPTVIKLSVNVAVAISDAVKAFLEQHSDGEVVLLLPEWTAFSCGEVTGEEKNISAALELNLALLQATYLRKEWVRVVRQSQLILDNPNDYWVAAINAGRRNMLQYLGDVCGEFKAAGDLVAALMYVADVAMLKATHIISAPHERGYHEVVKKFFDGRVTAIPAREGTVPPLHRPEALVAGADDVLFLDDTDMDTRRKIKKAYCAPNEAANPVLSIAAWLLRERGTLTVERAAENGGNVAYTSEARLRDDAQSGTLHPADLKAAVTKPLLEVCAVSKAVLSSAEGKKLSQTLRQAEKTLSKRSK
The experiment is described as follows: Trypanosoma cruzi tyrosyl tRNA synthetase (TcYRS) _High Tyrosine SOP. Further: in the data most compounds retested in dose-response had high values. It is filed as functional. As to conditions: 30 µM.

Experiment [10] addresses T4, Tyrosyl-tRNA synthetase, putative (Trypanosoma cruzi (strain CL Brener)). The experiment is described as follows: Trypanosoma cruzi tyrosyl tRNA synthetase (TcYRS) SOP. As to conditions: 30 µM. The class given is functional.
For experiment [11], the target named is Chromo domain-containing protein 1 (Saccharomyces cerevisiae (strain ATCC 204508 / S288c) (Baker's yeast)) (UniProt P32657). The experiment is described as follows: ScCHD-1 Enzyme Inhibition Assay. Further: in the data most compounds retested in dose-response had high values. The class given is functional. The note with it: 30 µM.
Chromo domain-containing protein 1 (Saccharomyces cerevisiae (strain ATCC 204508 / S288c) (Baker's yeast)), sequence (P32657 whole entry, the tested form may be a part): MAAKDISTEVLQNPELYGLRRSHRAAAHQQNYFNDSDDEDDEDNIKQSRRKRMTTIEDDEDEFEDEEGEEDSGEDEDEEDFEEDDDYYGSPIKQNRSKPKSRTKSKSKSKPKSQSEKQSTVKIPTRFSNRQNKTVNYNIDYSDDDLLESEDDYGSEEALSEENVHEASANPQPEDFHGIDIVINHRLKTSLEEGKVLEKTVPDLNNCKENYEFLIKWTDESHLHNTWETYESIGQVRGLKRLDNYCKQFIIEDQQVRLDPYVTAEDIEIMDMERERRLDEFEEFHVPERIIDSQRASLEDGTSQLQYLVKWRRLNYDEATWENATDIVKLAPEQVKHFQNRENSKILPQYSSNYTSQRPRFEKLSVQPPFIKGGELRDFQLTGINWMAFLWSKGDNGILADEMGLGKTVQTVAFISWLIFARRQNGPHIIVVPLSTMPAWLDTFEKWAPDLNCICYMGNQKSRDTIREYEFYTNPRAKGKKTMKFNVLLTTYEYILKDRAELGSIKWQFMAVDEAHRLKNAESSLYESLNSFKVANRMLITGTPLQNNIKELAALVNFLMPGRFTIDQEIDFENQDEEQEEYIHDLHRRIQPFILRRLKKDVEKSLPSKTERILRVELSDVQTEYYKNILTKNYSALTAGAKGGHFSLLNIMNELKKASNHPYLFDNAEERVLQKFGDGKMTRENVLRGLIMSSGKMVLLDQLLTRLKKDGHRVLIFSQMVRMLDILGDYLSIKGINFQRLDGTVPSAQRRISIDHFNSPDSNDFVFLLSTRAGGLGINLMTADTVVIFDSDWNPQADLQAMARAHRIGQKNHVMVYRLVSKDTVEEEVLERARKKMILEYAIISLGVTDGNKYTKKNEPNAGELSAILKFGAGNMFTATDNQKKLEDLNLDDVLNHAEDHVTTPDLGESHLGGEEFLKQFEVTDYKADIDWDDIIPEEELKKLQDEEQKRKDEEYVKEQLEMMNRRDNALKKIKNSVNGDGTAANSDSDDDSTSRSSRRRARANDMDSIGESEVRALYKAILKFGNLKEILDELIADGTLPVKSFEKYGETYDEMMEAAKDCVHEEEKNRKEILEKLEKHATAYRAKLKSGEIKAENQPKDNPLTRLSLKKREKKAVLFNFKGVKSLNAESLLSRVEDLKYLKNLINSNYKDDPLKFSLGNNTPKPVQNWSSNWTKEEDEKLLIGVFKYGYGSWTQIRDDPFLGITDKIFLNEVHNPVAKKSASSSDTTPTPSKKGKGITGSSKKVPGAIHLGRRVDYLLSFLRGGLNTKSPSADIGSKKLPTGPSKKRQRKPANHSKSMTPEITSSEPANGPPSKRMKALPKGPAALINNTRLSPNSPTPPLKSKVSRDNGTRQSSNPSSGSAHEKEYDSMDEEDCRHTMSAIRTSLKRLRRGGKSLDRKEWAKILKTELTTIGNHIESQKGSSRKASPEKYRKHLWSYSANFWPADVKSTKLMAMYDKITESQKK

Protein translocase subunit SecA (Escherichia coli (strain K12)), sequence (P10408 whole entry): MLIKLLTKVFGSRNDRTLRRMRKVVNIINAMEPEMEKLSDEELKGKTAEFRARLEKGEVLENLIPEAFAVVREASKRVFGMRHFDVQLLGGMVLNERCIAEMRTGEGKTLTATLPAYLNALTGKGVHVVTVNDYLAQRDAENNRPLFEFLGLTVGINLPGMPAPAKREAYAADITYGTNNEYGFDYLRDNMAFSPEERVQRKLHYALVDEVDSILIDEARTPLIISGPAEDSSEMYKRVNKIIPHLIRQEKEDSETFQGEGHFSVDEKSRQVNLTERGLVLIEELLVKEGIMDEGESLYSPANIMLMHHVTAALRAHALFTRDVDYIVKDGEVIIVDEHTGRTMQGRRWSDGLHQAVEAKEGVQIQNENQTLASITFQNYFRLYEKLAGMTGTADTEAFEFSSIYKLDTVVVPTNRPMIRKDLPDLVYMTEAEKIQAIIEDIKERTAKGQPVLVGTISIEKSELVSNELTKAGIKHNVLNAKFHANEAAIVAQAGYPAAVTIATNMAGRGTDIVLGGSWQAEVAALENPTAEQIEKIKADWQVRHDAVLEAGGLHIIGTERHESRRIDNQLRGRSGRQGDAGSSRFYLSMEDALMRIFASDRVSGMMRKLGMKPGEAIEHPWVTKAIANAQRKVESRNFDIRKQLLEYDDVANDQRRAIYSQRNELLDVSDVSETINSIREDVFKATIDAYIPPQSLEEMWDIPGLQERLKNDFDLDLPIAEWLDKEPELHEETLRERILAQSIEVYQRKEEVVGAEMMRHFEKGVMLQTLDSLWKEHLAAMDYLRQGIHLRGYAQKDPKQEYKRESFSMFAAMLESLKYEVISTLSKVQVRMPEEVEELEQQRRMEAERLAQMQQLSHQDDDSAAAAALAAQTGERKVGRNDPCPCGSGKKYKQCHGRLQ
Sialic acid-binding Ig-like lectin 9 (Homo sapiens), sequence (Q9Y336 whole entry): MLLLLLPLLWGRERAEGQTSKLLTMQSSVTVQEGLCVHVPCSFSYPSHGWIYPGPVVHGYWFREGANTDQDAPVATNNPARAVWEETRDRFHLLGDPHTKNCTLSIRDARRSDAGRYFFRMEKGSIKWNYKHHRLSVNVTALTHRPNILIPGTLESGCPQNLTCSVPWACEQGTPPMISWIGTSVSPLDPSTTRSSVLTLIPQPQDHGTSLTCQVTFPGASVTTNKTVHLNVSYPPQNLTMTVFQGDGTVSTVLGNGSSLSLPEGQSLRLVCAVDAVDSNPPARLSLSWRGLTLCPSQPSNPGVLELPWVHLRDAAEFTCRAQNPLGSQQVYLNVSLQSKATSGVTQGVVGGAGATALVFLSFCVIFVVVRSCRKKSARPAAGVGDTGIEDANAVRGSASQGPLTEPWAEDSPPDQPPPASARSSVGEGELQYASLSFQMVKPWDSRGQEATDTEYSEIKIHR

Take `O=C(NCc1cccs1)[C@H]1CC[C@@H]2[C@@H](CCN2c2ncccn2)O1`: the Percent Effect in experiment [1] was -2.42%; in [2], 5.41%; in experiment [3] it was -0.805%; in experiment [4], -3.31%; in experiment [5], 6.45%; in experiment [6], -0.833%. In addition, the Percent Effect in experiment [7] is 18.9%; in [8], 18.7%; in experiment [9] it was 8.91%; in experiment [10] it was 18.3%; in experiment [11], -3.92%.

`CC(C)C(=O)NC1CCN(Cc2cccc3c2OCCO3)CC1`: the Percent Effect was -2.08% in [1]; -1.27% in experiment [2]; 4.8% in experiment [3]; 0.497% in experiment [4]; -2.36% in experiment [5]; 3.66% in experiment [6]. Besides, the Percent Effect in experiment [7] was -2.06%; in experiment [8], 17.1%; in experiment [9], 2.08%; in experiment [10], -2.53%; in experiment [11] it was -21.1%.

For the compound `CC(NC(=O)NCCN1CCCCCC1=O)c1nncn1C` (stereo not given), the Percent Effect was -5.58% in [1]; 13.5% in experiment [2]; -10.1% in [3]; 13.4% in experiment [4]; 4.92% in [5]; -3.51% in [6]. The Percent Effect in experiment [7] is -2.69%; in [8] it was 11.3%; in [9] it was 7.92%; in [10], 15.8%; in [11] it was -6.06%.

On to `COc1c(CNC2CCN(C(=O)C3CC3)CC2)c(C(C)C)nn1C`, for which the Percent Effect in experiment [1] was -4.71%; in experiment [2], 21.1%; in experiment [3], -4.53%; in experiment [4] it was -2.41%; in experiment [5] it was -4.95%; in [6], 1.44%. Besides, the Percent Effect in experiment [7] was -0.0846%; in experiment [8], 15.4%; in [9], 6.4%; in [10] it was 18.5%; in experiment [11] it was -3.47%.

As for `Cc1nn(CCO)c(C)c1CNC1CCc2c(Cl)cccc21` (stereo not given), the Percent Effect in experiment [1] is -3.63%; in experiment [2] it was 8%; in experiment [3], -5.26%; in experiment [4], 16.9%; in experiment [5], 8.67%; in [6], 46.9%. Besides, the Percent Effect in [7] was 0.174%; in [8] it was 8.33%; in experiment [9] it was 1.64%; in [10], 8.64%; in experiment [11], -14.3%.

Take `Cc1cnn(CC2CCCN2C(=O)c2ccc3[nH]nnc3c2)c1` (stereo not given): the Percent Effect in experiment [1] was -1.48%; in experiment [2] it was 8.86%; in [3], -1.94%; in [4], -8.54%; in experiment [5] it was 2.97%; in experiment [6] it was -2.8%. Further, the Percent Effect is 17.5% in experiment [7]; 2.88% in experiment [8]; 1.04% in experiment [9]; 10.1% in experiment [10]; -4.85% in [11].

Regarding `CC(C(=O)NCc1ccc(-n2cncn2)nc1)n1ccnc1` (stereo not given), the Percent Effect in experiment [1] was -3.77%; in [2], 2.6%; in [3], 0.227%; in experiment [4] it was 15%; in [5] it was 2.25%; in [6] it was 1.05%. In addition, the Percent Effect is -1.21% in experiment [7]; -15.5% in [8]; 2.86% in [9]; 2.35% in experiment [10]; -8.54% in experiment [11].

Consider `O=C(c1ccc[nH]1)N1CCn2cc(CN3CCCC3)nc2C1`, for which the Percent Effect in [1] is -5.65%; in experiment [2], 0%; in experiment [3], 7.25%; in experiment [4], -0.683%; in [5], -3.35%; in [6], -0.699%. Besides, the Percent Effect was 9.07% in experiment [7]; 8.62% in [8]; 1.06% in [9]; 3.85% in experiment [10]; -0.931% in experiment [11].

Turning to `O=C(c1cccc(CNCC2CNc3ccnn3C2)c1)N1CCCC1` (stereo not given), the Percent Effect is -3.44% in experiment [1]; 8.86% in experiment [2]; -18.1% in experiment [3]; -4.78% in experiment [4]; 4.41% in [5]; -4.09% in experiment [6]. In addition, the Percent Effect is 18.4% in [7]; 6.92% in experiment [8]; 8.33% in experiment [9]; 10.1% in experiment [10]; -18.2% in experiment [11].

Take `Cc1ccoc1C(=O)N1CCO[C@H]2[C@H](OCC3CCOCC3)CC[C@@H]21`: the Percent Effect was -3.5% in experiment [1]; 5.33% in [2]; -1.93% in [3]; 2.92% in experiment [4]; 5.02% in experiment [5]; -48.9% in experiment [6]. Moreover, the Percent Effect in experiment [7] was -0.513%; in experiment [8], -9.79%; in experiment [9] it was 2.08%; in experiment [10], -5%; in [11], -3.9%.
